aSyn 5UTR act = Activators working through SNCA 5'UTR binding (MLPCN); alpha-synuclein 5'UTR reporter, activators screen; activity score, % (tested at 7.5 µM), hits read low; 300,000 tested, 7.1% active; in the data active = activity score below about -60%
Starred values were filed as active, the others as inactive. Not all results are given here.

SMILES	aSyn 5UTR act
COc1cccc2c1OC1(CCN(C(C)C)CC1)N1N=C(c3cccnc3)CC21 (stereo not drawn)	-78.4*
Clc1ccc(Cl)c(-c2nc(-c3ccncc3)no2)c1	-130.9*
COc1ccc(/C=C/C(=O)c2cc(F)ccc2OC(=O)c2ccccc2C)cc1OC	82.1
COc1ccc(O)c(-c2cc(-c3cccs3)[nH]n2)c1	-125.5*
O=C(Nc1ccccc1-c1ccccc1)c1ccc(=O)[nH]n1	-127.9*
COc1ccc(N=C/C=C2\C=C(c3ccccc3)OC(C)(C)O2)cc1	-134.9*
COc1cc(CNc2ccc(NC(C)=O)cc2)ccc1OCc1ccccc1C	-121.5*
CCNC(=O)COc1ccc(-c2ccccc2)cc1	-115.8*
Nc1c(-c2ccc(Cl)cc2)nnn1-c1ccccc1	-158.8*
Cc1csc(NC(=O)c2ccc(Br)s2)n1	-101.9*
CNc1ccccc1C(=O)OCC(=O)c1ccccc1	-70.9*
COc1ccc(C(=O)Nn2c(SCC(=O)NCC3CCCO3)nc3ccccc3c2=O)cc1 (stereo not drawn)	87.1
O=C(Nc1nc2ccccc2s1)c1ccc(F)cc1	-89.4*
O=C(CCCc1ccccc1)Nc1cccnc1	-81.6*
COc1ccc(-n2ncc3c(NCCCn4ccnc4)ncnc32)cc1	-122.1*
Cc1ccc(OC(=O)NC2CCS(=O)(=O)C2)cc1C (stereo not drawn)	-122.3*
COc1ccc(CCNCC(O)Cn2c3ccccc3c3ccccc32)cc1OC (stereo not drawn)	119.7
O=C(N/N=C/c1ccccc1)c1n[nH]c2c1CCCC2	-87.5*
CCOc1ccc(-c2nc(CCl)cs2)cc1OC	-104.5*
Cc1ccc(OCCCSc2ncccn2)cc1C	-103.9*
CC(C)C(=O)NC(c1ccco1)c1ccc2cccnc2c1O (stereo not drawn)	63.1
O=C(Nc1ccc2c(c1)CCC2)c1ccc(Cl)nc1	-156.4*
N#CCCN1CCN(C(=S)c2ccc(-c3cccc(Cl)c3)o2)CC1	-89.3*
COc1ccc(N=C(C)C2=C(O)COC2=O)cc1	-92.8*
CC1CC(C)CN(S(=O)(=O)c2ccc(C(=O)Nc3nnc(-c4cccs4)o3)cc2)C1 (stereo not drawn)	60.3
SMILES	aSyn 5UTR act
CCOC(=O)N1CCC(NC(=O)c2oc3c(F)cccc3c2C)CC1	-62.4*
Cn1c2ccccc2c(=O)c2cc(C#CC3(O)CCCCC3)ccc21	76.9
CCOC(=O)C1(Cc2cccc(OC)c2)CCCN(C(=O)c2cc(C)on2)C1 (stereo not drawn)	-110.3*
COc1ccc(-c2cn(Cc3ccc(C)cc3)nn2)cc1	-107.6*
O=C(CSc1ccc(C(F)(F)F)cc1[N+](=O)[O-])Nc1ccccc1	-75.4*
COc1ccc(C2NN=C(c3ccc(C)cc3)S2)cc1 (stereo not drawn)	-171.8*
O=C(Nc1ccc(Cl)c(Cl)c1)c1ccc2c(c1)OCO2	-133.4*
COc1ccc(N/C=C\C(=O)c2ccc3ccccc3c2)cc1	-211.7*
O=C(NC1CCN(Cc2ccccc2)CC1)c1ccc(Cn2c(=S)[nH]c3ccc(N4CCOCC4)cc3c2=O)cc1	-91.9*
Cc1ccccc1OCc1nnc2c3cnn(C)c3ncn12	-187.3*
CCCCOC(=O)Nc1cccc(C(=O)OCC)c1	-68.0*
Cc1csc(NC(=S)NC(=O)c2ccccc2)n1	-178.7*
O=[N+]([O-])c1cccc(-c2nc(-c3ccncc3)no2)c1	-88.7*
COc1cc(C=O)ccc1OCCCOc1ccccc1[N+](=O)[O-]	-95.5*
COc1ccc(N(Cc2cc3ccccc3[nH]c2=O)S(=O)(=O)c2ccc(OC)cc2)cc1	-64.1*
CN(C)c1nc2ccc(OCCN3CCCCC3)cc2s1	-70.8*
O=C(Cc1ccccc1[N+](=O)[O-])Nc1ccc2c(c1)OCCO2	-100.4*
CC(=O)c1ccc(Nc2c3c(nc4ccccc24)CCCC3)cc1	-195.3*
CC(C)Sc1nc2ccc(Br)cc2[nH]1	-120.0*
COC1=C(Nc2ccccc2)C(=O)c2ccccc2C1=O	-73.4*
C/C(=N/Nc1nc(C)cc(-c2ccccc2)n1)c1ccco1	-75.8*
Cc1ccc(/C=C2/CCc3c([nH]c4ccccc34)C2=O)cc1	-180.1*
O=C(Nc1ccccc1)Nc1ccc(Br)c(Cl)c1	-126.0*
O=c1c2c(nc3cc(-c4ccccc4Cl)[nH]n13)CCS2	-148.6*
COc1cc(N)ccc1NC(=O)c1cc2ccccc2o1	-135.6*
SMILES	aSyn 5UTR act
Cc1sc(NC(=O)c2cccs2)c(C(N)=O)c1C	-254.8*
COc1ccc(/C=N/NC(=O)c2cccc(NC(=O)c3ccccc3Cl)c2)cc1	-99.4*
Cc1ccc(-n2c(N)c(C(=O)Nc3c(C)n(C)n(-c4ccccc4)c3=O)c3nc4ccccc4nc32)cc1C	74.0
O=C(CNC(=O)c1sc2ccccc2c1Cl)NC1CC1	-118.3*
Cc1ccc(NC(=O)c2ccc3snnc3c2)cc1C	-164.8*
COc1cc(/C=N/NC(=O)c2ccoc2C)ccc1O	-67.1*
CC1CCN(C(=O)Cn2nnc(-c3cccs3)n2)CC1	-131.4*
Cc1[nH]n(C2=NCCS2)c(=O)c1N=Nc1cccc(C(F)(F)F)c1	66.6
CC(C)(C)c1ccc(OC(=O)N2CCOCC2)cc1	-110.7*
O=C(C#Cc1ccccc1)NCc1ccccc1F	-69.6*
CCC(C)N(CC(=O)Nc1cccc(C)c1C)C(=O)CCl (stereo not drawn)	-88.3*
O=C(N/N=C/c1cccnc1)c1cc(Br)ccc1O	-124.6*
O=C(NCCc1ccccc1)C(=O)Nc1ccc2c(c1)OCCO2	-136.8*
O=C(Nc1nnc(C2CC2)s1)c1cccs1	-74.1*
CCNc1oc(COc2cccc(C)c2)nc1C#N	-94.9*
CC(C)OCCCNC(=S)NNC(=O)c1ccc(Cl)c(Cl)c1	-87.4*
CC1Cc2cc(/C(O)=C3/C(=O)C(=O)N(CC4CCCO4)C3c3ccco3)ccc2O1 (stereo not drawn)	-61.6*
C=CCOc1ccc2c(OC)c3ccoc3nc2c1OC	-81.1*
CC1N(C)c2cc(NC(=O)c3ccco3)ccc2C1(C)C (stereo not drawn)	-81.4*
c1ccc(CCc2nc(-c3cccnc3)no2)cc1	-90.1*
CCOC(=O)N/N=C\c1ccccc1OC/C=C/c1ccccc1	-94.9*
CCOC(=O)Nc1sc2c(c1C#N)CCCC2	-123.2*
Cc1ccc(C(=O)NC(C#N)=C(Cl)Cl)cc1	-191.3*
Cc1ccc2cc(/C=N/Nc3nc4ccccc4[nH]3)c(Cl)nc2c1	-110.9*
COc1ccc(OC)c(NC(=O)/C=C/c2ccccc2[N+](=O)[O-])c1	-83.7*
SMILES	aSyn 5UTR act
COc1ccc(C(=O)O/N=C(\N)c2ccc(Cl)cc2)cc1	-195.8*
Nc1ccc2oc(-c3cccc4ccccc34)nc2c1	70.8
CC(CC(=O)Nc1nc2ccccc2[nH]1)c1ccccc1 (stereo not drawn)	-188.5*
CC(=O)Nc1cc(C(=O)OCC(=O)c2ccc(C)cc2)ccc1C	-151.0*
O=C(NCCCn1ccnc1)c1cc2ccccc2oc1=O	-65.0*
O=C(NCc1ccco1)c1noc2c1CCCCC2	-76.7*
Cc1nc2ccccc2c(=O)n1/N=C/c1c(O)ccc2oc3c(c12)CCCC3	85.7
Cn1c(=O)c(C(=O)NCc2ccccc2)c(O)c2ccccc21	-74.0*
CC(=O)c1ccc(NC(=S)NCCc2cccc(Cl)c2)cc1	-178.7*
Cn1c(C(=O)NCCC2=CCCCC2)cc2c(=O)n3ccccc3nc21	-70.2*
COc1ccc2c(c1)CC/C(=C\C=C\c1ccccc1OC)C2=O	-133.8*
O=S(=O)(c1ccc(Cl)c(Cl)c1)c1snnc1-c1ccccc1	118.1
COC(=O)/C(=C/c1cccc([N+](=O)[O-])c1)NC(=O)c1ccc(OC)cc1	-216.3*
Cc1cccc(NC(=O)c2ccc(N(C)C3CCCCC3)c([N+](=O)[O-])c2)n1	-64.1*

Bioassay records as filed in PubChem.
